A selection: hits, their analogues and other compounds. The true share with any hit is near 3.8%.
HSF-1 act – increases HSF-1 driven luciferase reporter signal; NIH3T3-HGL HSF-1 luciferase reporter, MG132, 8 h; 100% = twice DMSO control signal; activation, % at 9 µM; 300,000 compounds, 1.7% hits; AID 504408;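 active = mean replicate activation of at least 50% with a set share of replicates each reaching 50%; inconclusive = only one of those two conditions met; inactive = mean below 50% and too few replicates reaching it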;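 also: 0% = median of the neutral control wells and 100% = twice that signal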
HSF1 inhib – HSF1 inhibition. NIH3T3-HGL HSE-luciferase, MG132-induced, luminescence 8 h; stronger effect = lower value. activity change, negative = inhibition, % at 7.5 µM (by protocol). 300,000 compounds, 0.77% hits. AID 2098;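 active = more than half of replicate wells show activity change below -50%, luminescence cut by over half; inconclusive = some wells, but at most half, below -50%; inactive = no replicate well below -50%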;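 also: luciferase reports HSF-1 transcriptional activity via heat shock element; 0% = median of DMSO wells and -100% = zero luminescence signal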
MITF TRPM1 HTS – increases MITF-driven TRPM1 promoter luciferase signal | activation, % at 12.5 µM | AID 588334 | 300,000 compounds, 0.75% hits | SK-MEL-5 TRPM1-promoter luciferase, 24 h; % of positive control, neutral wells = 0;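 active = mean activation of at least 80% with every replicate also reaching 80%; inconclusive = mean reaches 80% but some replicate falls short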;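 also: 0% = neutral control wells and 100% = parthenolide positive control wells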
esBAF inh – SWI/SNF esBAF complex inhibition | reporter increase, % at 12.5 µM | 350,000 compounds, 2% hits | mouse ES cells, Bmi1-luciferase knock-in reporter, 24 h; 100% = twice the neutral-well signal; in the data active = activation above about 40%; inconclusive = no clear call, values can overlap the other calls;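 also: 0% = median of the plate's neutral control wells and 100% = double that signal; a rise in the Bmi1 reporter signal indicates esBAF inhibition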
Wnt act – activators of Wnt/beta-catenin signaling. Wnt/beta-catenin reporter cell assay, activator, plate reader. activation, % at 9.35 µM. 300,000 compounds, 1.2% hits. AID 743398; in the data active = activation above about 30%, passing the limit was not always enough; inconclusive = no clear call, values can overlap the other calls;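 also: 0% = neutral control wells and 100% = positive control wells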
esBAF Ring1 qPCR – de-represses Ring1 in mouse ESCs, confirming esBAF inhibition | shares compounds with esBAF inh | mouse ESC E14, Ring1 mRNA RT-qPCR fold change | fold change at 33 µM | 550 tested, under 10 active | AID 743176;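 active = Ring1 gene expression raised more than 2-fold over untreated cells in both replicates at either tested dose; inconclusive = only one replicate above 2-fold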;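 also: Ring1 transcript normalised to actin housekeeping signal by TaqMan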
esBAF Fgf4 qPCR – confirmation of esBAF inhibitors: Fgf4 repression in mouse ESCs; shares compounds with esBAF inh; mouse ESC E14, Fgf4 mRNA qPCR fold change; stronger effect = lower value; Fgf4 expression fold change at 33 µM; 550 compounds, 4% hits; AID 743177;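 active = Fgf4 expression under 0.8 fold of control in both repeat measurements at one or both tested doses; inconclusive = under 0.8 fold in just a single repeat measurement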;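 also: Fgf4 transcript normalised to actin in duplex TaqMan qPCR; cells exposed to compound for 24 h before lysis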
esBAF Bmi1 qPCR – confirmation of esBAF inhibitors: Bmi1 de-repression in mouse ESCs; shares compounds with esBAF inh; mouse ESE14 ES cells, Bmi1 mRNA qPCR fold; stronger effect = higher value; fold change at 33 µM; 550 tested, under 10 active; AID 743180;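 active = Bmi1 expression fold change above 6 at either tested concentration, seen in replicate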;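 also: higher fold means more Bmi1 de-repression and stronger esBAF inhibition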
A549 cytotox – kills or reduces viability of A549 cells. 550 tested, under 10 active. cell viability change % (negative = cytotoxic), % at 25 µM, hits read low. A549 cytotoxicity, plate reader. shares compounds with esBAF inh; call rule not given here
HepG2 tox SP – cytotoxicity in HepG2 cells; shares compounds with esBAF inh; plate reader; stronger effect = lower value; activity change, negative = inhibition, % at 25 µM; 550 compounds, 4% hits; AID 743189; in the data active = activity change below about -50%
HEK293 cytotox SP – cytotoxicity in HEK293 cells. activity change, negative = inhibition, % at 25 µM, hits read low. plate reader. 550 compounds, 3% hits. shares compounds with esBAF inh; in the data active = activity change below about -38%, passing the limit was not always enough
* = called active by the depositor.

What do the screens show for `O=C(C[C@H]1CC[C@H]2[C@@H](COC[C@H](O)CN2CC2CCCCC2)O1)NCC1CC1`?
esBAF inh: -1

Results for C[C@@H]1CCCCO[C@H](CN(C)C(=O)Nc2ccc(C(F)(F)F)cc2)[C@@H](C)CN([C@H](C)CO)C(=O)c2cc(NC(=O)Nc3cccc4ccccc34)ccc2O1 ?
esBAF inh: 2

How did CCC(C)c1ccc(NC(=O)C2CC2)cc1 (configuration not stated) do in these assays?
HSF-1 act: -54; HSF1 inhib: -43; MITF TRPM1 HTS: 46; esBAF inh: 74*; Wnt act: 23; esBAF Ring1 qPCR: 1.1; esBAF Fgf4 qPCR: 0.84; esBAF Bmi1 qPCR: 1.7; A549 cytotox: -13; HepG2 tox SP: -10; HEK293 cytotox SP: -4

How did Cc1ccc(NC(=O)c2ccnc(C(C)(C)C)c2)cc1 do in these assays?
HSF-1 act: 2; HSF1 inhib: 7; esBAF inh: 71*; Wnt act: 18; esBAF Ring1 qPCR: 1.2; esBAF Fgf4 qPCR: 0.93; esBAF Bmi1 qPCR: 1.6; A549 cytotox: 1; HepG2 tox SP: -47; HEK293 cytotox SP: -13

How did O=C(Nc1ccc2oc(-c3ccccc3)nc2c1)c1cccs1 do in these assays?
HSF-1 act: 93*; HSF1 inhib: 44; MITF TRPM1 HTS: 71; esBAF inh: 78*; esBAF Ring1 qPCR: 0.88; esBAF Fgf4 qPCR: inconclusive; esBAF Bmi1 qPCR: 1.9; A549 cytotox: -8; HepG2 tox SP: -6; HEK293 cytotox SP: -15

How did COc1ccc(C)c2sc(=NC(=O)c3cccc(N4C(=O)CCC4=O)c3)n(C)c12 do in these assays?
HSF-1 act: 41; HSF1 inhib: 16; MITF TRPM1 HTS: 55; esBAF inh: 76*; Wnt act: 0; esBAF Ring1 qPCR: 1.5; esBAF Fgf4 qPCR: 0.98; esBAF Bmi1 qPCR: 1.6; A549 cytotox: -9; HepG2 tox SP: -19; HEK293 cytotox SP: 2

How did CCOc1nc(-c2ccc(OC)cc2)ccc1-c1noc(C)n1 do in these assays?
HSF-1 act: -1; HSF1 inhib: 6; MITF TRPM1 HTS: 9; esBAF inh: 2

Results for Cc1sc2c(c1C)CN(C(C)(C)C)CN2C(=O)c1ccccc1 ?
HSF-1 act: 35; HSF1 inhib: 19; MITF TRPM1 HTS: 1; esBAF inh: 66*; esBAF Ring1 qPCR: 1.2; esBAF Fgf4 qPCR: 0.92; esBAF Bmi1 qPCR: 1.4; A549 cytotox: 8; HepG2 tox SP: 0; HEK293 cytotox SP: 0

What do the screens show for `COc1ccc(CCC(=O)N2CCc3ccccc32)cc1`?
HSF-1 act: 29; HSF1 inhib: 33; esBAF inh: 63*; Wnt act: 20; esBAF Ring1 qPCR: 1.1; esBAF Fgf4 qPCR: 0.91; esBAF Bmi1 qPCR: 1.4; A549 cytotox: -5; HepG2 tox SP: -2; HEK293 cytotox SP: -11

What do the screens show for `O=C(C1CC1)N1CC[C@H]2[C@H](CO)Nc3ccc(Br)cc3[C@H]21`?
esBAF inh: 4

What do the screens show for `COc1ccc(N(C(C)C(=O)N/N=C/c2ccc(OCC(C)C)cc2)S(C)(=O)=O)cc1` (configuration not stated)?
HSF-1 act: -3; HSF1 inhib: -7; MITF TRPM1 HTS: -10

How did Cc1nc2cc3ccccc3cc2s1 do in these assays?
MITF TRPM1 HTS: 14; esBAF inh: 29; Wnt act: -1

Results for COc1cccc2sc(NC(=O)c3ccc(Br)s3)nc12 ?
HSF-1 act: 33; HSF1 inhib: 21; MITF TRPM1 HTS: 31; esBAF inh: 68*; esBAF Ring1 qPCR: 1.6; esBAF Fgf4 qPCR: 0.88; esBAF Bmi1 qPCR: 1.6; A549 cytotox: 8; HepG2 tox SP: 18; HEK293 cytotox SP: 2

How did C[C@@H]1CCCCO[C@H](CN(C)C(=O)Cc2ccccc2)[C@@H](C)CN([C@@H](C)CO)C(=O)c2cc(NC(=O)CCC(F)(F)F)ccc2O1 do in these assays?
esBAF inh: 2

What do the screens show for `O=C(C[C@@H]1CC[C@H](NC(=O)c2ccc(F)cc2)[C@@H](CO)O1)NCCc1ccncc1`?
esBAF inh: -5

How did CO[C@H]1CN(C)C(=O)c2ccc(NC(=O)Nc3cccc(F)c3)cc2OC[C@@H](C)N(C(C)=O)C[C@H]1C do in these assays?
esBAF inh: 3

Results for Cc1c(S(=O)(=O)Nc2ccc3c(c2)OCCO3)cnn1C ?
HSF-1 act: -10; HSF1 inhib: 5; MITF TRPM1 HTS: 1; Wnt act: 0

How did CS(=O)(=O)c1ccccc1C(=O)Nc1ccc(-c2nc3ccccc3o2)cc1 do in these assays?
HSF-1 act: 34; HSF1 inhib: 35; MITF TRPM1 HTS: 72; esBAF inh: 67*; Wnt act: 22; esBAF Ring1 qPCR: 1.2; esBAF Fgf4 qPCR: 1.1; esBAF Bmi1 qPCR: 2.2; A549 cytotox: -6; HepG2 tox SP: 0; HEK293 cytotox SP: 4

Results for Cc1ccc(CNC(=O)c2ccc(Cn3cc(-c4ccc(C)cc4)nc3-c3ccncc3)cc2)cc1 ?
HSF-1 act: inconclusive; HSF1 inhib: 44; esBAF inh: 99*; Wnt act: 47*; esBAF Ring1 qPCR: 1.4; esBAF Fgf4 qPCR: 1; esBAF Bmi1 qPCR: 1.9; A549 cytotox: -9; HepG2 tox SP: 21; HEK293 cytotox SP: -14

Results for COc1cccc(-c2ccc3c(c2)[C@H]2[C@H](CCN2C(=O)CN2CCOCC2)[C@H](CO)N3)c1 ?
esBAF inh: 9

What do the screens show for `Cc1ccc(NC(=O)CN2C(=O)N/C(=C/c3ccccc3OCc3cccc(C(=O)O)c3)C2=O)cc1`?
HSF-1 act: -33; HSF1 inhib: -17; MITF TRPM1 HTS: 59; esBAF inh: 39; Wnt act: 11; esBAF Ring1 qPCR: 1.2; esBAF Fgf4 qPCR: 0.84; esBAF Bmi1 qPCR: 1.2; A549 cytotox: -8; HepG2 tox SP: 0; HEK293 cytotox SP: -7

How did C[C@@H]1CN([C@@H](C)CO)C(=O)Cc2cc(NC(=O)Nc3ccc4c(c3)OCO4)ccc2O[C@@H]1CN(C)Cc1ccccc1 do in these assays?
esBAF inh: 35

What do the screens show for `Cc1ccc(OCCn2c(=O)oc3ccc(C)cc32)cc1`?
HSF-1 act: 14; HSF1 inhib: 18; MITF TRPM1 HTS: 14; esBAF inh: 20; Wnt act: 2

How did CS(=O)(=O)c1cccc(-c2csc(N3CCC(C(N)=O)CC3)n2)c1 do in these assays?
MITF TRPM1 HTS: 50; esBAF inh: 68*; Wnt act: 9; esBAF Ring1 qPCR: 1.2; esBAF Fgf4 qPCR: 0.86; esBAF Bmi1 qPCR: 1.3; A549 cytotox: -6; HepG2 tox SP: 2; HEK293 cytotox SP: -6
